# Assay results from the supplement of paper PMC6555819.
# Assays:
# Experiment in all cases: PBM binding z-score (relative to random genomic background probes); higher = stronger binding; sequences stand for … in GC…GCGATTGACAGCGTAGAATGAAGG
# [1] = test system: FXR:RXRa (NR concentration 270 nM, RXRa partner concentration 90 nM)
# Summary of the method: (§1)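 Antibodies against each partner of ligand-free nuclear receptor dimers (one per run) detected binding on custom Agilent 4×180K protein-binding microarrays after 1 h incubation. The double-stranded probes had 34-nt variable regions carrying direct-repeat seeds, single-nucleotide variants, half-site ablations and random human genomic background sequences. Binding z-scores, from regression-normalized fluorescence, use the random background probes as reference.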
# [2] = test system: LXRa:RXRa (NR concentration 270 nM, RXRa partner concentration 90 nM)
# Summary of the method: as §1
# [3] = test system: LXRa homodimer (NR concentration 270 nM)
# Summary of the method: as §1
# [4] = test system: LXRb:RXRa (NR concentration 270 nM, RXRa partner concentration 90 nM)
# Summary of the method: as §1
# [5] = test system: LXRb homodimer (NR concentration 270 nM)
# Summary of the method: as §1
# [6] = test system: PPARa:RXRa (NR concentration 270 nM, RXRa partner concentration 90 nM)
# Summary of the method: as §1
# [7] = test system: PPARg:RXRa (NR concentration 180 nM, RXRa partner concentration 90 nM)
# Summary of the method: as §1
# [8] = test system: PPARg:RXRa 270nM:90nM, anti-RXR (NR concentration 270 nM, RXRa partner concentration 90 nM)
# Summary of the method: as §1
# [9] = test system: PPARg:RXRa 30nM:10nM, anti-RXR (NR concentration 30 nM, RXRa partner concentration 10 nM)
# Summary of the method: as §1
# [10] = test system: PPARg:RXRa 90nM:30nM, anti-RXR (NR concentration 90 nM, RXRa partner concentration 30 nM)
# Summary of the method: as §1
# [11] = test system: PPARg:RXRa DBDmut IVT, anti-RXR (DBD mutation: RXRa K156A/R161A, NR concentration 270 nM, RXRa partner concentration 90 nM)
# Summary of the method: as §1
# [12] = test system: PPARg:RXRa IVT, anti-PPARg (NR concentration 270 nM, RXRa partner concentration 90 nM)
# Summary of the method: as §1
# [13] = test system: PPARg DBDmut:RXRa IVT, anti-PPARg (DBD mutation: PPARg1 K132A/R137A, NR concentration 270 nM, RXRa partner concentration 90 nM)
# Summary of the method: as §1
# [14] = test system: PPARg DBDmut IVT, anti-PPARg (DBD mutation: PPARg1 K132A/R137A, NR concentration 270 nM)
# Summary of the method: as §1
# [15] = test system: PPARg homodimer (NR concentration 180 nM)
# Summary of the method: as §1
# [16] = test system: PXR:RXRa (NR concentration 270 nM, RXRa partner concentration 90 nM)
# Summary of the method: as §1
# [17] = test system: PXR homodimer (NR concentration 270 nM)
# Summary of the method: as §1
# [18] = test system: RARa:RXR (NR concentration 270 nM, RXRa partner concentration 90 nM)
# Summary of the method: as §1
# [19] = test system: RARa homodimer (NR concentration 270 nM)
# Summary of the method: as §1
# [20] = test system: RARb:RXRa (NR concentration 270 nM, RXRa partner concentration 90 nM)
# Summary of the method: as §1
Sequence,PBM binding z-score [1],PBM binding z-score [2],PBM binding z-score [3],PBM binding z-score [4],PBM binding z-score [5],PBM binding z-score [6],PBM binding z-score [7],PBM binding z-score [8],PBM binding z-score [9],PBM binding z-score [10],PBM binding z-score [11],PBM binding z-score [12],PBM binding z-score [13],PBM binding z-score [14],PBM binding z-score [15],PBM binding z-score [16],PBM binding z-score [17],PBM binding z-score [18],PBM binding z-score [19],PBM binding z-score [20]
ATACCAAGGTGATCGTGAAGTCGTTGATACTAAC,0.402,0.225,0.0745,0.448,-0.0277,0.429,0.37,0.481,-0.0865,0.2,0.462,1.26,0.643,0.615,0.766,0.468,-0.0567,0.548,0.427,0.582
CCTTACGGTTCAAGGTTATAGCACGGGTGGTACG,2.11,1.96,0.742,1.66,0.441,2.53,0.899,1.18,0.229,0.767,-0.682,0.211,0.502,-0.14,1.49,2.28,1.34,2.24,1.14,1.73
CTGAGTAGGTTATGGGGCATTCAGGCAACGGTGA,0.204,0.0795,0.0598,0.763,-0.118,2.8,4.62,5.02,3.08,5.01,4.73,4.47,0.603,-0.059,0.463,0.0232,0.0116,0.559,-0.472,0.942
TCTTGTAGCTCAAAGGTTAAGAAAGCCGAAGCCT,0.766,1.08,-0.349,1.32,-0.747,3.36,4.77,6.09,4.64,6.1,1.21,1.99,0.0313,-0.321,0.397,1.27,-0.227,1.83,-0.437,1.61
CGAACGAGGGCATGAGCTGATAGCAAATGCCGAT,0.486,0.253,-0.266,0.0131,-0.954,1.39,1.02,0.67,-0.212,0.364,2.42,1.97,0.174,-0.689,-0.392,0.327,-0.221,0.529,-0.331,1.87
TTACCAAGGTGAAAGGACGTTGATGCACGCCTTG,0.449,0.351,-0.414,0.198,-0.801,1.72,2.29,3.48,1.96,3.14,1.91,2.84,0.863,0.655,0.691,-0.0719,-0.136,0.603,-0.181,1.6
ACTCGTAGGACAAAGGTCAGAGCTACGCCAGTGA,3.9,4.29,1.39,3.3,0.607,5.11,7.99,7.75,6.47,8.26,1.2,3.67,0.241,0.756,4.17,3.73,0.25,4.94,1.41,4.18
TTACCAAGATGAGCTGAGGTCGTTGATCCAACTC,0.71,0.408,0.0791,0.458,-0.782,0.853,0.0458,0.511,0.543,0.66,0.238,0.101,-0.000343,-0.456,0.0396,1.87,0.628,1.35,-0.33,0.279
ATATGTTGGTTATCGGGTCATTCAGTTTGCGCAT,2.39,2.42,1.49,2.76,1.77,2.86,1.7,2.19,0.577,1.65,2.6,3.36,1.53,2.49,2.81,3.49,7.6,3.19,2.08,2.05
AGAATGAGGTTATTAATATCAGGGAATTGCGGTC,1.19,1.32,0.394,1.3,-0.0827,2.47,1.54,1.67,0.598,1.35,2.96,2.52,1.52,0.456,0.953,1.27,0.447,1.32,0.74,1.18
GCTAGTTGATCAGTAAAAGGTCACACACCGGTCG,3.16,4.73,4.21,3.98,0.478,4.53,2.11,4.16,1.58,3.46,0.158,1.96,0.246,0.272,2.88,4.83,0.914,5.64,2.24,3.89
TGTCAAACTTCAAAGGTAACGTAAGTATCCACAC,0.417,0.363,-0.174,0.695,0.266,0.877,0.587,0.784,0.906,0.841,-0.251,1.47,0.991,1.2,0.478,0.345,-0.16,0.522,0.335,0.94
GCTGCTAGGTCCACTGATGGTCAGCTAAAGCTCG,-0.489,-0.3,-0.698,-0.586,-0.746,-0.509,-0.592,-0.813,-0.963,-0.946,0.0704,-0.423,-1.19,-1.02,-1.01,-0.525,-1.03,-0.598,-1.55,0.403
GATATAGGGTCAAGGCCAGAGTACGCGTATTGAT,7.01,4.58,0.271,3.91,0.188,5.82,6.29,6.2,3.04,5.65,4,4.64,1.73,1.98,3.01,4.14,0.146,4.91,1.13,4.62
CCTGCTAGGTCACGGTCAGCTAATCTACAGTATG,4.56,3.65,0.541,2.45,0.134,4.05,4.31,4.17,1.72,3.2,5.34,5.12,1.07,0.203,2.79,2.08,-0.469,3.24,1.67,4.46
